Among the data in PubChem BioAssay (Tox21) are outcome and Potency values, retold here.

Assay [1] is described as follows: qHTS assay to identify small molecule antagonists of the estrogen receptor beta (ER-beta) signaling pathway - cell viability counter screen (AID 1259382).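 Further: HEK293T cells carrying ER-beta-UAS-bla reporter stimulated with estradiol; series mostly up to about 92 µM; nearly all actives have a fitted effect of over 55% in size.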 In a few lines: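 Luminescent ATP read-out (CellTiter-Glo, 30 min, RT) taken in the same wells as the bla reporter assay. HEK293T ER-beta-UAS-bla cells in 2% charcoal-stripped FBS were exposed to compounds with 1nM E2 for 16 hr at 37C.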
On the technique in general: In qHTS, concentration-response curves come from the screen itself.

The target of assay [2] is Estrogen receptor (Homo sapiens) (UniProt P03372). As to the kind of experiment: qHTS assay to identify small molecule agonists of the estrogen receptor alpha (ER-alpha) signaling pathway in the presence of an antagonist (AID 1259383; calls by dose curve; further: top concentration of the series differs between compounds; nearly all actives have a fitted effect of over 15% in size). Put shortly: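 Luciferase luminescence (ONE-Glo, 30min at room temperature) measured in VM7Luc4E2 cells after 22hr compound exposure at 15 concentrations, with 10.0nM ICI-182,780 final present; cells express endogenous ER-alpha and carry four EREs upstream of luciferase.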

The nature of assay [3]: qHTS assay to identify small molecule agonists or antagonists of the thyroid stimulating hormone receptor (TSHR) signaling pathway - wild type cell line counter screen (AID 1259384; calls by dose curve). In a few lines: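 Wild-type HEK293 cells were plated 18 h at 37 C/5% CO2, pin-dosed with compound plus Ro20-1724 medium, held 30 min at room temperature, then given cAMP-d2 and anti-cAMP-cryptate; fluorescence was read after 1 h. Fifteen concentrations, triplicate.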

The target in assay [4] is Thyrotropin receptor (Homo sapiens) (UniProt P16473). As to the kind of experiment: qHTS assay to identify small molecule antagonists of the thyroid stimulating hormone receptor (TSHR) signaling pathway (AID 1259385; calls by dose curve; further: nearly all actives have a fitted effect of over 20% in size). In a few lines: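 TSHR-HEK293 cells were plated and held 18 h at 37C/5% CO2, then given compound plus Ro20-1724 and stimulated with TSH at 1.5 ng/mL final. After 30 min at room temperature, cAMP was detected with cAMP-d2/anti-cAMP-cryptate (1 h) by fluorescence.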

Assay [5] addresses Progesterone receptor (Homo sapiens) (UniProt P06401). As to the kind of experiment: qHTS assay to identify small molecule antagonists of the progesterone receptor (PR) signaling pathway (AID 1346795; active means well fitted inhibition curve with a large enough effect in the signal ratio in the repeat runs, not every such curve was filed as active; the % refers to the signal ratio). Put shortly:
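Antagonist mode with agonist R5020 at 1 nM final and 16 hr incubation at 37C. Reporter was beta-lactamase driven by UAS in HEK293T (PR-UAS-bla), 2% charcoal-stripped serum; signal from LiveBLAzer FRET substrate, 2 hr at room temperature.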

Assay [6] can be described thus: qHTS assay to identify small molecule antagonists of the progesterone receptor (PR) signaling pathway - cell viability counter screen (AID 1346798). Further: nearly all actives have a fitted effect of over 50% in size. Further: potency means the concentration at half of the fitted maximal effect. In a few lines: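 Cytotoxicity read as CellTiter-Glo luminescence (30 min, room temperature) in the same wells as the beta-lactamase readout. HEK293T PR-UAS-bla cells in charcoal-stripped 2% FBS received compound and R5020, then 16 h at 37C, 5% CO2.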

Assay [7] can be described thus: qHTS assay to identify small molecule antagonists of the TGF-beta/Smad signaling pathway - cell viability counter screen (AID 1346824). Further: nearly all actives have a fitted effect of over 50% in size. Put shortly:
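SBE-bla HEK 293T cells were plated overnight at 37 C, then given compounds in DMSO plus TGF-beta1 (added as 0.25 ng/mL solution) for 5 hr. After the bla read, CellTiter-Glo was added to the same wells and luminescence read after 30 min at room temperature.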

Assay [8] is described as follows: qHTS assay to identify small molecule agonists of the estrogen receptor alpha (ER-alpha) signaling pathway in the presence of an antagonist - cell viability counter screen (AID 1259386). Further: series mostly up to about 92 µM; nearly all actives have a fitted effect of over 30% in size. In a few lines: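 Read-out: CellTiter-Fluor fluorescence after 1hr reagent incubation, measured in the same wells as the luciferase readout. VM7Luc4E2 cells were exposed to 15 compound concentrations with 10.0nM ICI-182,780 for 22hr at 37C.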

Assay [9] deals with Progesterone receptor (Homo sapiens) (UniProt P06401). The assay is described as follows: qHTS assay to identify small molecule agonists of the progesterone receptor (PR) signaling pathway (AID 1346784; calls by dose curve; further: nearly all actives have a fitted effect of over 30% in size). In a few lines: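 Agonist qHTS: compounds pinned onto 3,000 PR-UAS-bla HEK 293T cells per well in charcoal-stripped serum medium, 16hr at 37C, then beta-lactamase activity measured by LiveBLAzer FRET fluorescence after 2 hours at room temperature.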

Assay [10] is described as follows: qHTS assay to identify small molecule agonists of the progesterone receptor (PR) signaling pathway - cell viability counter screen (AID 1346799; calls by dose curve; further: nearly all actives have a fitted effect of over 45% in size; further: potency means the concentration at half of the fitted maximal effect). Put shortly:
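Cytotoxicity measured by CellTiter-Glo luminescence (30 min, RT) in the same wells as the PR beta-lactamase agonist read. Those HEK293T cells had 16 h compound treatment at 37 C in 2% charcoal-stripped FBS medium.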

Records with an inconclusive call do not appear. Activity calls are given as the source filed them. Unless noted, the call rests on the fitted dose curve; in most records, active means well fitted curve in the direction sought with a large enough effect in the repeat runs; inconclusive means weak or mixed curves; inactive means no such curve, though single readings can be large; an effect the other way counts as inactive or inconclusive.

Sequence of Estrogen receptor (Homo sapiens) (P03372 whole entry, looked up): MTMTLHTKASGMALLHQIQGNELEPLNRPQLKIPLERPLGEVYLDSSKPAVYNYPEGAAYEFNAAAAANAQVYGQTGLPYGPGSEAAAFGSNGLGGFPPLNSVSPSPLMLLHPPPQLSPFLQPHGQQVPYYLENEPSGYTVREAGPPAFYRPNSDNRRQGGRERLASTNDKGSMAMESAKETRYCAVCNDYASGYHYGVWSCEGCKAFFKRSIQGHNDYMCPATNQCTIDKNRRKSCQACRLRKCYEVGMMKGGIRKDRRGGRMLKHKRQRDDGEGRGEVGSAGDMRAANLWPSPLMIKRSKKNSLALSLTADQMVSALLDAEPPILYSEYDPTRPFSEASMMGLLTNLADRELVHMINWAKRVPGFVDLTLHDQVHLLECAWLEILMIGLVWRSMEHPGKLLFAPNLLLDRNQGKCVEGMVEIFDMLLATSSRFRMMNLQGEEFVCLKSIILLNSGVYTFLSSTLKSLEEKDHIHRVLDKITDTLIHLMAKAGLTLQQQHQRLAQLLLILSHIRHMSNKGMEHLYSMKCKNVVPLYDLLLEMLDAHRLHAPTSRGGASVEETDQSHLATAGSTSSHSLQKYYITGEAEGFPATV
Sequence of Progesterone receptor (Homo sapiens) (P06401 whole entry, looked up): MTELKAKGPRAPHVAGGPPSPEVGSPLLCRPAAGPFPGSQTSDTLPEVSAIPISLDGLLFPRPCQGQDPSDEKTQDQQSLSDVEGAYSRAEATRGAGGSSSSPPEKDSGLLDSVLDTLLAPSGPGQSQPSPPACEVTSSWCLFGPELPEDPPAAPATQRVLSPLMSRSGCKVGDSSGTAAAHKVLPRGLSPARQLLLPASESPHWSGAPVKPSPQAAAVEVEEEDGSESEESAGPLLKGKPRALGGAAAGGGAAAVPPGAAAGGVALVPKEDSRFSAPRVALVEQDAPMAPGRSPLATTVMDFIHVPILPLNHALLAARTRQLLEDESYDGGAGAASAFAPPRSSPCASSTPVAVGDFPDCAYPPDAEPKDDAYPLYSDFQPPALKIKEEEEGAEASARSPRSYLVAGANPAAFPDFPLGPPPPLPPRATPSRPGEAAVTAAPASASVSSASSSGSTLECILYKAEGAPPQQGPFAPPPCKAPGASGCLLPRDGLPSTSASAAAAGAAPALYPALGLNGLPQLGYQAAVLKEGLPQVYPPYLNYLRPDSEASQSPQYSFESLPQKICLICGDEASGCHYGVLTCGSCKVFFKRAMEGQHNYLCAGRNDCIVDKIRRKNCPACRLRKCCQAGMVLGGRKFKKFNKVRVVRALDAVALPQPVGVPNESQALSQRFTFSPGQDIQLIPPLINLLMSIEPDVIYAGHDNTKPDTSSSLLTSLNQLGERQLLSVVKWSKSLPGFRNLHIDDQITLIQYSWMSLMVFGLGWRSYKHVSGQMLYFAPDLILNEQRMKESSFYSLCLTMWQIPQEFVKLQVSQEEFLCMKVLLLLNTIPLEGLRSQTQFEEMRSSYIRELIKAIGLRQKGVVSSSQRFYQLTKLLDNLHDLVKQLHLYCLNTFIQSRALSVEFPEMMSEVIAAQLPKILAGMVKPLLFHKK
Sequence of Thyrotropin receptor (Homo sapiens) (P16473 whole entry, looked up): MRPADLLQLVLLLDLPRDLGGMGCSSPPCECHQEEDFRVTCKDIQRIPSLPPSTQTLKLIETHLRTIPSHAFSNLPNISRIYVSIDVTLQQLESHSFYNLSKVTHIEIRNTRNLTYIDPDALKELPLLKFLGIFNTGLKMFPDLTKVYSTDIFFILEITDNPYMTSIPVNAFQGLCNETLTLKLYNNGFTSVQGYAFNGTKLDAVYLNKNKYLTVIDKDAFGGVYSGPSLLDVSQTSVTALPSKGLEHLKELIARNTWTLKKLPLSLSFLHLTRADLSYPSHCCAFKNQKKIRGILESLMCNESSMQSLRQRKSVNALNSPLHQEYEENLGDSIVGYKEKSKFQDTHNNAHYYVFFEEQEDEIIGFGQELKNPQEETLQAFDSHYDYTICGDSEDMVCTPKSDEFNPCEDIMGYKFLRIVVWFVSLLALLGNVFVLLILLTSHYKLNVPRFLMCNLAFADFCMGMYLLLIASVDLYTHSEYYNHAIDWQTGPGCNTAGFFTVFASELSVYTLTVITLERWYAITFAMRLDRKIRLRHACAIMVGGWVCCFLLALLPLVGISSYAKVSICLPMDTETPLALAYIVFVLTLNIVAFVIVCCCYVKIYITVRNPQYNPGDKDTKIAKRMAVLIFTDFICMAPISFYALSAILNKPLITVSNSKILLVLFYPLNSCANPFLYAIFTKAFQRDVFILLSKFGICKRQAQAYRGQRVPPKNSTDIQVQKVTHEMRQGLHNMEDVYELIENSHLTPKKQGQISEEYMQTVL

Consider `COC(/C=C(\C)CCC=C(C)C)OC`, for which the result in [1], in assay [2], in assay [3], in assay [4] and in [7] was inactive. Further, the Potency entry in [5] and in assay [6] was “inactive” each time.

With `Nc1cc(C(=O)O)ccc1Cl`, the call in [1], in [2], in assay [3] and in assay [7] was inactive. The Potency result in [8], in assay [9], in [5], in assay [6] and in assay [10] was “inactive” each time.

On to `CCCCCC(=O)OCC`, for which the compound was classed as inactive in assay [1], in assay [2] and in [3]. The Potency result in assay [8], in assay [9], in assay [5], in assay [6] and in assay [10] was “inactive” throughout.

Consider `CCCCOC(=O)[C@@H](C)Oc1ccc(Oc2ccc(C(F)(F)F)cn2)cc1`, for which the compound was classed as inactive in assay [1], in assay [2], in assay [3] and in [7]. In addition, the Potency result in assay [8], in [9], in assay [5], in assay [6] and in [10] was “inactive” each time.

In the case of `CCC(C)(C)C1CCC(=O)CC1`, the compound was classed as inactive in [1], in assay [2], in assay [3] and in assay [7]. Moreover, the Potency result in [8], in [9], in assay [5], in assay [6] and in [10] was “inactive” throughout.

Turning to `O=P(O)(O)OCC(O)CO` (stereo not given), the outcome in assay [1], in assay [2] and in assay [7] was inactive. Also, the Potency result in [9], in assay [5], in assay [6] and in assay [10] was “inactive” each time.

Consider `CCCCCN(CCCOC)C(=O)C(CCC(=O)O)NC(=O)c1ccc(Cl)c(Cl)c1` (stereo not given), for which the result in [1], in [2] and in [7] was inactive. Further, the Potency entry in [8], in assay [9], in [5] and in assay [6] was “inactive” throughout.

Consider `CCCCC(C)C(=O)O` (stereo not given), for which the compound was classed as inactive in assay [1], in assay [3] and in assay [4]. The Potency entry in assay [8], in assay [9], in assay [5] and in assay [6] was “inactive” throughout.

For the compound `Cc1ccc(C(=O)C(=O)O)cc1C`, the call in assay [1], in assay [2] and in assay [7] was inactive. Further, the Potency entry in [8], in assay [9], in [5] and in assay [6] was “inactive” each time.

Turning to `CC(C)(C)NCCO`, the compound was called inactive in assay [1], in assay [2] and in [7]. The Potency entry in [8] and in [9] was “inactive” in each case. Besides, the Potency in assay [6] is 30.6 µM (active); in assay [10], 48.6 µM (active).

As to `CC(=O)Nc1ccc(C)cc1`, the call in assay [1], in [2] and in [7] was inactive. For the same compound, the Potency result in [9], in assay [5], in [6] and in assay [10] was “inactive” throughout.

In the case of `CCC(C)N` (stereo not given), the call in [1], in assay [2] and in assay [7] was inactive. The Potency result in assay [9], in assay [5] and in assay [6] was “inactive” in each case.
